Experimental data taken from PubChem BioAssay.

Test system: not listed separately
Assay: inhibitors of PAF-induced NFkB signaling in CF airway cells, dose response, cell-based, uHTS hits, panel, cytotoxicity readout (AID 624344)
Details: CF bronchial epithelial cells, PAF-induced NFkB reporter inhibition, with PAF, run 1; at 79 µM (top of the series) unless noted; in the data active = activity above about 50%; inactive = the rest

Q: Which inhibition does the source give for `C=CCN(CC=C)c1ncnc2[nH]ncc12` here?
A: 99.9%

Q: Which inhibition does the source give for `COc1cccc(-c2ccc3ncnc(NCc4cccs4)c3c2)c1` here?
A: 117%

Q: Which inhibition does the source give for `CCC1(O)CC2CN(CCc3c([nH]c4ccccc34)C(C(=O)OC)(c3cc4c(cc3OC)N(C=O)C3C(O)(C(=O)OC)C(OC(C)=O)C5(CC)C=CCN6CCC43C65)C2)C1` (configuration not stated) here?
A: 107%

Q: Which inhibition does the source give for `Cc1ccc(N(C)C(=O)c2cc(S(=O)(=O)N3CCCCC3)c[nH]2)cc1` here?
A: 93.5%

Q: Which inhibition does the source give for `O=S(=O)(c1ccc(Br)cc1)c1cnc2ccccc2n1` here?
A: 100%

Q: For `O=C(O)/C=C/c1ccc2c(-c3ccccc3)onc2c1`, which inhibition is on record?
A: 113%

Q: With `CCOc1ccc(-n2c(C)c(C(C)=O)c3cc(OC(C)=O)ccc32)cc1` as the compound, how does the inhibition read?
A: 89%

Q: For `CCC(=O)Nc1nc(C)c(-c2csc(Nc3cccc(O)c3)n2)s1`, which inhibition is on record?
A: 95.9%

Q: For `CCOc1cc2c(cc1O)C(=NOC)CC1C2CCC2(C)C(O)CCC12` (configuration not stated), which inhibition is on record?
A: 74%

Q: With `S=c1[nH]nc(-c2ccncc2)n1/N=C/C(Cl)=C\c1ccccc1` as the compound, how does the inhibition read?
A: 101%

Q: For `Cc1c(Cl)cccc1NC(=O)CSc1nc2ncc(Cl)cc2[nH]1`, which inhibition is on record?
A: 98.5% [at 19.8 µM]

Q: Which inhibition does the source give for `O=C(Nc1cccc(Cl)c1)Nc1csc([N+](=O)[O-])c1` here?
A: 114%

Q: Which inhibition does the source give for `COc1ccccc1NS(=O)(=O)c1cccc(-n2c(O)c(C=Nc3ccccc3C(=O)O)c3ccccc3c2=O)c1` here?
A: 105%

Q: For `C[C@H]1Cn2cnc(C(=O)Nc3cccc(Cl)c3)c2C(=O)N1`, which inhibition is on record?
A: 105%

Q: For `CC1Sc2ccc(Cl)cc2-c2nc(N)ncc21` (configuration not stated), which inhibition is on record?
A: 102%

Q: With `c1ccc(-c2nc3nonc3nc2-c2ccccc2)cc1` as the compound, how does the inhibition read?
A: 102%

Q: Which inhibition does the source give for `Nc1ncc(-c2ccccc2)c(-c2ccc(O)cc2O)n1` here?
A: 100%

Q: With `CC[C@H](CO)Nc1nc(Nc2cccc(Cl)c2)c2ncn(C(C)C)c2n1` as the compound, how does the inhibition read?
A: 106%

Test system: not listed separately
Assay: as above
Details: CF bronchial epithelial cells, PAF-induced NFkB reporter inhibition, with PAF, run 2; at 79 µM (top of the series) unless noted

Q: With `C=CCN(CC=C)c1ncnc2[nH]ncc12` as the compound, how does the inhibition read?
A: 109%

Q: Which inhibition does the source give for `COc1cccc(-c2ccc3ncnc(NCc4cccs4)c3c2)c1` here?
A: 99.9%

Q: With `CCC1(O)CC2CN(CCc3c([nH]c4ccccc34)C(C(=O)OC)(c3cc4c(cc3OC)N(C=O)C3C(O)(C(=O)OC)C(OC(C)=O)C5(CC)C=CCN6CCC43C65)C2)C1` (configuration not stated) as the compound, how does the inhibition read?
A: 78.2%

Q: Which inhibition does the source give for `Cc1ccc(N(C)C(=O)c2cc(S(=O)(=O)N3CCCCC3)c[nH]2)cc1` here?
A: 79%

Q: Which inhibition does the source give for `O=S(=O)(c1ccc(Br)cc1)c1cnc2ccccc2n1` here?
A: 106%

Q: With `O=C(O)/C=C/c1ccc2c(-c3ccccc3)onc2c1` as the compound, how does the inhibition read?
A: 105%

Q: For `CCOc1ccc(-n2c(C)c(C(C)=O)c3cc(OC(C)=O)ccc32)cc1`, which inhibition is on record?
A: 90%

Q: Which inhibition does the source give for `CCC(=O)Nc1nc(C)c(-c2csc(Nc3cccc(O)c3)n2)s1` here?
A: 104%

Q: Which inhibition does the source give for `CCOc1cc2c(cc1O)C(=NOC)CC1C2CCC2(C)C(O)CCC12` (configuration not stated) here?
A: 94.3%

Q: With `S=c1[nH]nc(-c2ccncc2)n1/N=C/C(Cl)=C\c1ccccc1` as the compound, how does the inhibition read?
A: 109%

Q: For `Cc1c(Cl)cccc1NC(=O)CSc1nc2ncc(Cl)cc2[nH]1`, which inhibition is on record?
A: 98.7%

Q: For `O=C(Nc1cccc(Cl)c1)Nc1csc([N+](=O)[O-])c1`, which inhibition is on record?
A: 97.5%

Q: Which inhibition does the source give for `COc1ccccc1NS(=O)(=O)c1cccc(-n2c(O)c(C=Nc3ccccc3C(=O)O)c3ccccc3c2=O)c1` here?
A: 85%

Q: With `C[C@H]1Cn2cnc(C(=O)Nc3cccc(Cl)c3)c2C(=O)N1` as the compound, how does the inhibition read?
A: 104%

Q: For `CC1Sc2ccc(Cl)cc2-c2nc(N)ncc21` (configuration not stated), which inhibition is on record?
A: 108%

Q: For `c1ccc(-c2nc3nonc3nc2-c2ccccc2)cc1`, which inhibition is on record?
A: 109%

Q: Which inhibition does the source give for `Nc1ncc(-c2ccccc2)c(-c2ccc(O)cc2O)n1` here?
A: 112%

Q: Which inhibition does the source give for `CC[C@H](CO)Nc1nc(Nc2cccc(Cl)c2)c2ncn(C(C)C)c2n1` here?
A: 108%

Molecular target: Tumor necrosis factor receptor superfamily member 10B (Homo sapiens) (UniProt O14763)
Assay: caspase-8 TRAIL sensitization, hit retest, confirmation, cell-based, NB7+caspase-8, with/without TRAIL, luminescence panel (AID 651596)
Details: NB7 neuroblastoma + caspase-8, TRAIL sensitization, luminescence viability, with TRAIL, mean of runs, at 10 µM, stronger effect = higher value

Tumor necrosis factor receptor superfamily member 10B (Homo sapiens), sequence (O14763 whole entry, looked up): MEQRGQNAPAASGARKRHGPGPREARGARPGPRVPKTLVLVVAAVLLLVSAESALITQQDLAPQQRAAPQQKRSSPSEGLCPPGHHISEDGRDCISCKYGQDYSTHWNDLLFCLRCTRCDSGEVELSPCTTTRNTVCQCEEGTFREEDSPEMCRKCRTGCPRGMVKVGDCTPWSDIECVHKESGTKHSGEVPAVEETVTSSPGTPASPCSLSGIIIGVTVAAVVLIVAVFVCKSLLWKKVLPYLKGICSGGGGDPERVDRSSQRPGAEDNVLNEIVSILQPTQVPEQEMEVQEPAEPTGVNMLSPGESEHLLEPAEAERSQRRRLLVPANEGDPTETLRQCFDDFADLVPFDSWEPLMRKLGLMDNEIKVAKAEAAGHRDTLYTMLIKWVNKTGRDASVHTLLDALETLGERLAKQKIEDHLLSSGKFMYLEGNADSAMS

Q: For `Cc1ccc(C(=O)NCCc2cccs2)cc1`, which activity is on record?
A: 76.6%

Q: With `Cc1cc(C)c2sc(N(CCCN(C)C)C(=O)c3ccc(S(=O)(=O)N(C)C4CCCCC4)cc3)nc2c1` as the compound, how does the activity read?
A: 17.8%

Q: Which activity does the source give for `N/C(=N\OC(=O)c1ccccc1)C(C(=O)NOC(=O)c1ccccc1)C1CCCCC1` (configuration not stated) here?
A: 97.6%

Q: With `Cc1ccc(N(Cc2cc(=O)[nH]c3ccccc23)C(=O)CCl)c(C)c1` as the compound, how does the activity read?
A: 96.8%

Q: For `CCN1CCN(c2ccc(S(=O)(=O)N3CCOCC3)cc2NC(=O)/C=C/c2ccc([N+](=O)[O-])cc2)CC1`, which activity is on record?
A: 50.9%

Q: For `CC1CCCCN1S(=O)(=O)c1ccc(C(=O)N(CCCN(C)C)c2nc3ccc(Br)cc3s2)cc1` (configuration not stated), which activity is on record?
A: 22.4%

Q: With `COc1ccccc1N(C(=O)CCl)c1cn(C(C)=O)c2ccccc12` as the compound, how does the activity read?
A: 99.5%

Q: With `CC(C)(C)C(=O)Nc1cc2nn(-c3ccccc3)nc2cc1Cl` as the compound, how does the activity read?
A: 98.2%

Q: With `O=C(NC1CCCCC1)C(c1cccnc1)N(C(=O)CCl)c1cccc(Cl)c1` (configuration not stated) as the compound, how does the activity read?
A: 99.3%

Q: For `CCOc1cccc2sc(N(CCCN(C)C)C(=O)c3ccc(S(=O)(=O)N(C)Cc4ccccc4)cc3)nc12`, which activity is on record?
A: 28.6%

Q: For `Cc1cc(C(=O)COC(=O)c2ccccc2Br)c(C)n1CC1CCCO1` (configuration not stated), which activity is on record?
A: 68.1%

Q: Which activity does the source give for `Cc1cccc(-n2ncc3c(N(C)C4CCCCC4)ncnc32)c1` here?
A: 89.4%

Q: Which activity does the source give for `O=C(CCl)N1N=C(c2ccco2)CC1c1cccs1` (configuration not stated) here?
A: 98.5%

Q: Which activity does the source give for `O=C(Nc1ccccc1)NN(C(=O)CCl)c1ccccc1` here?
A: 98.3%

Q: Which activity does the source give for `COc1cc(NC(=O)c2c(F)c(F)c(F)c(F)c2F)c(OC)cc1Cl` here?
A: 85.1%

Q: For `Cc1ccc2sc(N(CCCN(C)C)C(=O)c3ccc(S(=O)(=O)N4CCc5ccccc5C4)cc3)nc2c1C`, which activity is on record?
A: 75%

Q: For `CCCN(CC(=O)Nc1ccccc1C)C(=O)CCl`, which activity is on record?
A: 97.8%

Q: With `Cc1nn(C(C)(C)C)c(C)c1/C=N/OC(=O)Nc1ccc(Cl)cc1` as the compound, how does the activity read?
A: 94.2%

Q: Which activity does the source give for `CCn1c(C)cc(C(=O)COC(=O)c2ccccc2[N+](=O)[O-])c1C` here?
A: 94.7%

Q: For `Cc1noc(-c2ccc(Cl)cc2)c1C(=O)O/N=C(\N)c1ccc(C(C)(C)C)cc1`, which activity is on record?
A: 99.3%

Q: With `COCCn1c(C)cc(C(=O)COC(=O)c2ccccc2Br)c1C` as the compound, how does the activity read?
A: 79.5%
